Here are results for 9 compounds from PubChem BioAssay (NCI).

This is part of a sample that, as a whole, favours compounds with a hit. Of some 83,000 tested, about 20% had one in any assay.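 Each cell line was grown in a 96-well plate and treated with one concentration of compound for 48 hours. Values below 10 were considered active.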 Values without a mark were called inactive. Activity calls are given as the source filed them.

Common to all, as to assay: NCI-60 one-dose screen, 48 h (100 = growth as untreated, 0 = no growth, -100 = all killed)
The test system of one experiment is HT29 colon. As to conditions: 10 µM unless noted.
In the next experiment the test system is SNB-75 CNS. The following applies: 10 µM unless noted.
In another experiment the test system is SNB-19 CNS. The following applies: 10 µM unless noted.
A further experiment deals with U251 CNS. The following applies: 10 µM unless noted.
The next experiment deals with PC-3 prostate. As to conditions: 10 µM unless noted.
The test system of the next experiment is SK-MEL-5 melanoma. The following applies: 10 µM unless noted.
The next experiment relates to UACC-62 melanoma. As to conditions: 10 µM unless noted.
The subject of a further experiment is LOX IMVI melanoma. The following applies: 10 µM unless noted.
A further experiment has as its system SK-MEL-28 melanoma. As to conditions: 10 µM.
Another experiment has as its system SK-MEL-2 melanoma. The following applies: 10 µM unless noted.
For a further experiment, the system named is SN12C renal. As to conditions: 10 µM unless noted.
The next experiment deals with UO-31 renal. As to conditions: 10 µM unless noted.
The next experiment has as its system TK-10 renal. The following applies: 10 µM unless noted.
The next experiment concerns CAKI-1 renal. The following applies: 10 µM unless noted.
For another experiment, the system named is A498 renal. As to conditions: 10 µM unless noted.
The test system of the next experiment is CCRF-CEM leukemia. As to conditions: 10 µM unless noted.
The next experiment deals with MOLT-4 leukemia. As to conditions: 10 µM unless noted.
Another experiment relates to SR leukemia. The following applies: 10 µM unless noted.
A further experiment concerns EKVX NSCLC. As to conditions: 10 µM unless noted.
Another experiment concerns ACHN renal. As to conditions: 10 µM unless noted.

Regarding `CCOc1cccc(/C=N/NC(=O)C(=O)Nc2cccc(C(F)(F)F)c2)c1O`, the growth is 41.3% with HT29 colon; 68.1% with SNB-75 CNS; 41.3% with SNB-19 CNS; 22.9% with U251 CNS; 44.5% with PC-3 prostate; -25.5% (active) in the experiment with SK-MEL-5 melanoma. In addition, the growth in the experiment with UACC-62 melanoma was 2.68% (active); in the experiment on LOX IMVI melanoma, 6.47% (active); with SK-MEL-28 melanoma, 44.6%; with SK-MEL-2 melanoma, 36.9%; in the experiment on SN12C renal, 30.6%; with UO-31 renal, 9.54% (active). The growth was 46.1% with TK-10 renal; 9.87% (active) in the experiment on CAKI-1 renal; 55.9% in the experiment with A498 renal; 14.1% in the experiment on CCRF-CEM leukemia; 19.1% in the experiment with MOLT-4 leukemia; 15.9% in the experiment on SR leukemia.
On to `CCOC(=O)c1sc(-c2ccc(OS(=O)(=O)c3ccccc3[N+](=O)[O-])c(C=O)c2)nc1C`, for which the growth in the experiment on HT29 colon was 110%; with SNB-75 CNS, 73.4%; in the experiment on SNB-19 CNS it was 76.1%; with U251 CNS, 43%; in the experiment on PC-3 prostate, 70%; with SK-MEL-5 melanoma, -57.3% (active). Further, the growth is 64% in the experiment on UACC-62 melanoma; -6.91% (active) with LOX IMVI melanoma; 79.4% in the experiment on SK-MEL-28 melanoma; 92.3% in the experiment on EKVX NSCLC; 3.63% (active) in the experiment on SN12C renal; 57.1% in the experiment on UO-31 renal. Further, the growth was 85.5% in the experiment on TK-10 renal; 101% in the experiment with ACHN renal; 38.8% in the experiment on CAKI-1 renal; -84.6% (active) in the experiment on A498 renal; 12.1% with CCRF-CEM leukemia; 9.88% (active) in the experiment with MOLT-4 leukemia. The growth with SR leukemia was 9.06% (active).
In the case of `COc1ccc2sc(N(Cc3cccnc3)C(=O)c3ccc(C#N)cc3)nc2c1`, the growth in the experiment on HT29 colon was 23.4%; with SNB-75 CNS, 74%; in the experiment on SNB-19 CNS, 98.6%; in the experiment on U251 CNS, 67.4%; in the experiment on PC-3 prostate it was 78.2%; with SK-MEL-5 melanoma, 80.9%. Moreover, the growth in the experiment with UACC-62 melanoma is 86.9%; with LOX IMVI melanoma, 75.9%; in the experiment with SK-MEL-28 melanoma, 50.2%; in the experiment with SK-MEL-2 melanoma it was 109%; in the experiment on SN12C renal, 80%; with UO-31 renal it was 75.6%. The growth was 96.6% in the experiment on TK-10 renal; 91.9% in the experiment on CAKI-1 renal; 89.6% in the experiment with A498 renal; 72.1% in the experiment on CCRF-CEM leukemia; 66.4% in the experiment with SR leukemia.
As for `COC(=O)C1=C(C)NC(C)=C(C(=O)OC)C(N2C(=O)CCC2=O)C1` (stereo not drawn), the growth in the experiment with HT29 colon is 98.5%; in the experiment with SNB-75 CNS, 77.3%; in the experiment on SNB-19 CNS it was 99.9%; in the experiment on U251 CNS, 87.7%; in the experiment on PC-3 prostate, 84.6%; with SK-MEL-5 melanoma it was 102%. Also, the growth is 83.8% in the experiment on UACC-62 melanoma; 82.4% with LOX IMVI melanoma; 95.5% with SK-MEL-28 melanoma; 99.1% in the experiment with SK-MEL-2 melanoma; 88.7% in the experiment on SN12C renal; 81.9% in the experiment with UO-31 renal. Moreover, the growth was 123% in the experiment on TK-10 renal; 99% with ACHN renal; 92.6% with CAKI-1 renal; 109% in the experiment on A498 renal; 78.1% with MOLT-4 leukemia; 37.3% in the experiment on SR leukemia.
`COc1cc(OC)cc(N2C(=O)N(Cc3ccc(C(C)(C)C)cc3)c3ccccc3S2(=O)=O)c1`: the growth with HT29 colon is 93.7%; with SNB-75 CNS, 73.9%; in the experiment with SNB-19 CNS it was 94.7%; with U251 CNS, 95.9%; in the experiment with PC-3 prostate, 84.4%; in the experiment on SK-MEL-5 melanoma it was 85.8%. The growth is 90.6% with UACC-62 melanoma; 85.1% with LOX IMVI melanoma; 91.9% in the experiment on SK-MEL-28 melanoma; 88.5% in the experiment with SK-MEL-2 melanoma; 86.1% with SN12C renal; 54% with UO-31 renal. Besides, the growth in the experiment with TK-10 renal is 97.8%; in the experiment on ACHN renal it was 81.2%; in the experiment on A498 renal, 98.6%; in the experiment on CCRF-CEM leukemia, 84.7%; with MOLT-4 leukemia, 93.3%; in the experiment on SR leukemia, 41.8%.
Take `Oc1c(CN2CCN(c3ccccc3F)CC2)cc(Br)c2cccnc12`: the growth is -63.1% (active) in the experiment with HT29 colon; -92.2% (active) in the experiment with SNB-75 CNS; -16.6% (active) in the experiment on SNB-19 CNS; -83.5% (active) in the experiment on U251 CNS; 5.26% (active) in the experiment on PC-3 prostate; -10.3% (active) in the experiment on SK-MEL-5 melanoma. Further, the growth in the experiment with UACC-62 melanoma is -42.5% (active); in the experiment on LOX IMVI melanoma, -8.44% (active); in the experiment on SK-MEL-28 melanoma, -78% (active); in the experiment with SK-MEL-2 melanoma, -54.3% (active); in the experiment on SN12C renal it was 8.15% (active); in the experiment on UO-31 renal, -69.6% (active). Besides, the growth with TK-10 renal was -84.1% (active); in the experiment with ACHN renal, -30.4% (active); in the experiment with CAKI-1 renal, -17.3% (active); in the experiment on A498 renal it was 88.1%; in the experiment on CCRF-CEM leukemia it was 1.46% (active); in the experiment on SR leukemia, -6.68% (active).
In the case of `CCCCCCc1cc2cc(-c3csc(/C=C/c4ccccc4)n3)c(=O)oc2cc1O`, the growth in the experiment on HT29 colon is -37.8% (active); in the experiment on SNB-75 CNS, 3.13% (active); with SNB-19 CNS, 55.3%; with U251 CNS, 0.326% (active); in the experiment with PC-3 prostate, 25.1%; with SK-MEL-5 melanoma, -93.6% (active). Further, the growth is -68.3% (active) in the experiment with UACC-62 melanoma; -47.1% (active) in the experiment on LOX IMVI melanoma; -96.1% (active) with SK-MEL-28 melanoma; -71.5% (active) in the experiment with SK-MEL-2 melanoma; 34.9% with SN12C renal; 13.5% with UO-31 renal. Besides, the growth in the experiment with TK-10 renal was 49%; in the experiment on ACHN renal, 41.6%; in the experiment on CAKI-1 renal, 32.8%; in the experiment on A498 renal, -25.3% (active); with CCRF-CEM leukemia it was 2.21% (active); in the experiment with SR leukemia it was -7.16% (active).
In the case of `CCOC(=O)C1(C(=O)OCC)N=C(c2ccccc2)C=C1c1ccccc1`, the growth in the experiment on HT29 colon was 76.2%; with SNB-75 CNS, 81.2%; with SNB-19 CNS, 95.4%; with U251 CNS it was 83.3%; in the experiment with PC-3 prostate, 83.8%; in the experiment with SK-MEL-5 melanoma, 90.1%. Moreover, the growth in the experiment with UACC-62 melanoma is 82%; with LOX IMVI melanoma, 94.9%; with SK-MEL-28 melanoma, 105%; with SK-MEL-2 melanoma it was 82.8%; in the experiment on SN12C renal, 89.8%; in the experiment with UO-31 renal, 76%. Moreover, the growth in the experiment on TK-10 renal is 112%; in the experiment with ACHN renal, 87.7%; with CAKI-1 renal it was 83.1%; in the experiment on A498 renal, 84.4%; in the experiment on CCRF-CEM leukemia, 77.5%; in the experiment on SR leukemia, 69.7%.
Regarding `Nc1cccc(Nc2cc(S(=O)(=O)O)c(N)c3c2C(=O)c2ccccc2C3=O)c1`, the growth is 96.3% in the experiment on HT29 colon; 82.2% with SNB-75 CNS; 101% in the experiment on SNB-19 CNS; 95.5% with U251 CNS; 100% in the experiment on PC-3 prostate; 103% in the experiment on SK-MEL-5 melanoma. Besides, the growth in the experiment on UACC-62 melanoma is 106%; in the experiment on LOX IMVI melanoma, 85%; with SK-MEL-2 melanoma it was 100%; in the experiment on EKVX NSCLC it was 85.1%; with SN12C renal, 99%; in the experiment on UO-31 renal, 110%. The growth with TK-10 renal was 107%; in the experiment with ACHN renal, 96.3%; in the experiment on CAKI-1 renal, 92.8%; with A498 renal, 102%; in the experiment with CCRF-CEM leukemia, 101%; in the experiment on MOLT-4 leukemia it was 103%. The growth in the experiment on SR leukemia is 115%.
